Assay outcomes from PubChem BioAssay.
p53 reactivation: mutant p53 re-activation in reporter cells; H1299 p53-A138V BP100-luciferase reporter, luminescence, 24 h; actives 0.063% (n = 320,000); Potency, µM (series often up to 92.2 µM), hits mostly activators; AID 504706; note: nearly all actives have a fitted effect of over 45% in size
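H1299 (p53-null), stable ts p53-A138V + BP100-Luc; 1000 cells/well, Opti-MEM/10% FBS; cpd 4 pt, 1:5; 24 h, 37 deg C, 5% CO2; detection reagent 10 min RT; luminescence.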
ELG1 repair inh: inhibitors of ELG1-dependent DNA repair in HEK293T cells. HEK293T ELG1-luciferase reporter, luminescence, 16 h; DNA damage induced by 5-fluorouridine. Potency, µM (series often up to 46.1 µM), actives largely listed as inhibitors. actives 2.3% (n = 330,000); note: nearly all actives have a fitted effect of over 55% in size
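Overnight (16 hr) co-exposure of 2,000 cells/well to 5-fluorouridine and compound at 37 °C preceded detection. Luciferase was quantified via ONE-Glo luminescence; loss of signal denotes inhibition.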
BRCA1 expr act: BRCA1 expression activation. AID 624202. Potency, µM (doses to about 46.1 µM), actives largely listed as activators. MCF7-BRCA1-FFLuc reporter, luminescence, 48 h; response scale: scaled: vehicle 0%, 10 µM genistein 100%. actives 1.1% (n = 380,000); note: nearly all actives have a fitted effect of over 80% in size
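Luminescence from a BRCA1-driven firefly luciferase in MCF7 cells was read after 48 h compound exposure at 37 C. Data normalized against DMSO and a 10microM genistein activation control, then curve-fitted across the titration.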
Gal4-VP16 FLuc: inhibits Gal4-VP16 luciferase reporter, ROR gamma counter-screen | Potency, µM (top dose mostly 53.6 µM), actives largely listed as inhibitors | actives 3.5% (n = 310,000) | Drosophila S2 Gal4-VP16 UAS-luciferase, luminescence, 20 h;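 note: Gal4-VP16 expression switched on by copper sulfate through the metallothionein promoter; nearly all actives have a fitted effect of over 50% in size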
Giardia killer: Giardia lamblia killing; Giardia lamblia trophozoite viability; activity change, % at 7.66 µM, hits read low; actives 0.15% (n = 340,000); AID 540267; in the data active = activity change below about -80%; inconclusive = between about -30% and that limit;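 note: parasites exposed to compound for two days anaerobically before the ATP read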
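Each well holds 100 Giardia trophozoites and compound. After two days (48 hrs) at 37 deg C in anaerobic conditions, ATP is quantified by luminescence.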
RORg inh: inhibitors of mouse ROR gamma transcriptional activity; actives 5.4% (n = 310,000); Potency, µM (series often up to 53.6 µM), most hits filed as inhibitors; Drosophila S2 Gal4-RORgamma UAS-luciferase reporter, 20 h; P51450; note: nearly all actives have a fitted effect of over 60% in size
Target sequence (P51450 whole entry, looked up, the tested form may be a part): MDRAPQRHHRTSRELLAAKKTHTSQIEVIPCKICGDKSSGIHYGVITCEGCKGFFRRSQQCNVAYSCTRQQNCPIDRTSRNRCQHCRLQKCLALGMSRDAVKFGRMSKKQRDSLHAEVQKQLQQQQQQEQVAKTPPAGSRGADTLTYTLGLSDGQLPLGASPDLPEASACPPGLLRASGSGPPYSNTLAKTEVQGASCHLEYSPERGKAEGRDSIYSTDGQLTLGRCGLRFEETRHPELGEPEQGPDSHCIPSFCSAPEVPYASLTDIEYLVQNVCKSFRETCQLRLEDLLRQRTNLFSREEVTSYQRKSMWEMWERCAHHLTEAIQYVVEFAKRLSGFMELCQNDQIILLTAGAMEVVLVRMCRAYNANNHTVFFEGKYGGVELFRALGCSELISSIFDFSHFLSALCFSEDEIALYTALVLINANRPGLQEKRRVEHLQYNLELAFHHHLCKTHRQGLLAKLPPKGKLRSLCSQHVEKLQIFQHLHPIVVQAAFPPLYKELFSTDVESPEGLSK
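In this cell-based reporter format, copper sulfate (700 uM final) drives Gal4–ROR gamma fusion expression from a metallothionein promoter in Drosophila Schneider cells; compounds preincubated 1 hr, reporter read after 20 hr at ambient temperature.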
Of the large screens only hits and unclear results are named; the others gave an inactive call. Compounds with a hit are over-represented: about 7.6% of the library has one in this group of screens. Unless noted, calls come from the whole dose curve; as a rule, active = well fitted curve in the direction sought with a large enough effect; inconclusive = small, poorly fitted or top-dose-only effect, or another doubt; inactive = no such curve, though single readings can be large; an effect the other way counts as inactive or inconclusive.

CCCn1c(C)nc2c(N(CCN(C)C)Cc3ccccc3)nc(C)nc21	none (no result: p53 reactivation, ELG1 repair inh, BRCA1 expr act, Giardia killer)
CC(=O)N(C)c1ccc(OCC(O)Cn2c3ccc(Cl)cc3c3cc(Cl)ccc32)cc1 (configuration not stated)	ELG1 repair inh 18µM, RORg inh 20µM
CCOc1ccc(C(=O)NC(=S)N(Cc2ccccc2)Cc2ccccc2)cc1	Gal4-VP16 FLuc 0.79µM, RORg inh 0.28µM
CCc1ccc(C(C(=O)NC2CCCC2)N(C(=O)c2csnn2)C2CC2)cc1 (configuration not stated)	none
CCc1nc(SCC(=O)N2CC(=O)Nc3ccccc32)c2c(C)c(C)sc2n1	ELG1 repair inh 23µM
Cc1ccc(C)c(C(=O)C(C)OC(=O)c2cccn2C)c1 (configuration not stated)	none
CC(=O)c1cccc(NC(=O)Nc2cccnc2)c1	ELG1 repair inh 3.7µM, RORg inh inconclusive
COc1cc2c(cc1OC)C(C)N(C(=O)Cn1ncc3c1-c1cc(C)ccc1OC3)CC2 (configuration not stated)	ELG1 repair inh 18.4µM
Cc1ccc(C)c(C(C)NC(=S)NC2CCCCC2)c1 (configuration not stated)	Gal4-VP16 FLuc 5.62µM, RORg inh 2.51µM
CCOCCn1c(=NC(=O)CSCC(=O)Nc2cc(C)on2)sc2cc(OC)ccc21	ELG1 repair inh 15µM
S=C(NCc1ccc(Cl)cc1)Nc1ccncc1	Gal4-VP16 FLuc 7.1µM, RORg inh inconclusive
CCn1c(=O)c2ccccc2n(Cc2ccc([N+](=O)[O-])cc2)c1=O	none
O=C(CN1C(=O)C2CCCCC2C1=O)Nc1ccccc1C(=O)O (configuration not stated)	none
CC(C)C(C)NC(=O)COC(=O)C1CCN(S(=O)(=O)c2ccc3c(c2)OCCO3)CC1 (configuration not stated)	none (no result: Gal4-VP16 FLuc, RORg inh)
Cc1cc(N=Cc2c(O)n(-c3cccc(Cl)c3)c(=O)c3ccccc23)no1	ELG1 repair inh 18µM
COc1cc(/C=N/NC(=O)c2ccc3c(c2)OCCO3)cc(Br)c1O	ELG1 repair inh inconclusive, Gal4-VP16 FLuc inconclusive, RORg inh 16µM (no result: p53 reactivation)
O=C(Cc1ccccc1)NNc1c2ccccc2nc2ccccc12	Gal4-VP16 FLuc inconclusive, RORg inh inconclusive
CCN(CC)C(=O)C1=C(C)N(Cc2ccc(F)cc2)C(=O)C(CC(=O)NCCc2ccccn2)C1 (configuration not stated)	none (no result: p53 reactivation, ELG1 repair inh, Gal4-VP16 FLuc, Giardia killer, RORg inh)
O=C(Cc1ccccc1)Nc1ccccc1N1CCOCC1	none
COc1ccc(C(=O)NN/C(C)=C/C(=O)C(F)(F)C(F)(F)C(F)(F)F)cc1	ELG1 repair inh inconclusive, Gal4-VP16 FLuc 5.6µM, RORg inh 5.6µM
COCc1nc2ccccc2n1Cc1ccccc1	ELG1 repair inh inconclusive, Gal4-VP16 FLuc inconclusive
COc1ccc(CCNC(=O)CN2C(=O)c3ccccc3S2(=O)=O)cc1OC	none
Fc1cccc2sc(Nc3nc4c(F)cccc4s3)nc12	Gal4-VP16 FLuc inconclusive, RORg inh 4.5µM
COc1ccc(NC(=O)Nc2ccc3[nH]ccc3c2)cc1	BRCA1 expr act 3.2µM (no result: p53 reactivation, ELG1 repair inh, Gal4-VP16 FLuc, RORg inh)
Cc1cc(C(=O)COc2cccnc2[N+](=O)[O-])c(C)n1-c1ccccc1	ELG1 repair inh inconclusive, Gal4-VP16 FLuc inconclusive, Giardia killer -88.5, RORg inh inconclusive
Cc1cccc(NC(=S)NNC(=O)c2ccc(O)cc2O)c1C	ELG1 repair inh 10.3µM, Gal4-VP16 FLuc 20µM, RORg inh 7.94µM
CC1CCN(S(=O)(=O)c2cccc(C(=O)Nc3nccs3)c2)CC1	ELG1 repair inh inconclusive, Gal4-VP16 FLuc inconclusive, RORg inh 11µM
COC(=O)c1ccccc1C(=O)N1CCCC(C(=O)c2ccc(OC)c(OC)c2)C1 (configuration not stated)	none
CC1CN(S(=O)(=O)c2ccc(C(=O)Nc3nnc(-c4ccco4)o3)cc2)CC(C)O1 (configuration not stated)	ELG1 repair inh 18µM, Gal4-VP16 FLuc 3.2µM, RORg inh 1µM
CCN1CCN(C(c2ccc(C(F)(F)F)cc2)c2ccc3cccnc3c2O)CC1 (configuration not stated)	Gal4-VP16 FLuc 1.3µM, RORg inh 1.1µM
Cc1sc2ncnc(N3CCC(C(=O)Nc4ccc(Cl)c(Cl)c4)CC3)c2c1C	ELG1 repair inh inconclusive (no result: Gal4-VP16 FLuc, RORg inh)
CC(C)c1cc(C(=O)N/N=C/C=C/c2ccccc2)n[nH]1	Gal4-VP16 FLuc 20µM, RORg inh inconclusive
Cc1ccc(C)c(OC(C)C(=O)Nc2ccc(S(=O)(=O)Nc3nccs3)cc2)c1 (configuration not stated)	RORg inh inconclusive
Cc1sc(NC(=O)c2ccco2)c(CN2CCN(Cc3ccccc3)CC2)c1C	ELG1 repair inh 13µM
N=C1C(c2nc3ccccc3[nH]2)=C(O)CN1C1CCCCC1	ELG1 repair inh inconclusive, BRCA1 expr act inconclusive
COc1ccc(-c2ncncc2-c2ccc(Cl)cc2)c(O)c1	ELG1 repair inh inconclusive, RORg inh inconclusive
CC(C)N(C(=O)[C@H]1C[C@H](CC(=O)NCc2cccc(C(F)(F)F)c2)C(=O)N2CCc3c([nH]c4ccc(Cl)cc34)[C@]12C)C(C)C	ELG1 repair inh inconclusive (no result: Gal4-VP16 FLuc, RORg inh)
COc1ccc(-c2c(C)nn3c(N4CCCCCC4)cc(C)nc23)cc1OC	ELG1 repair inh 11.6µM, RORg inh inconclusive
CCn1c2ccc(F)cc2c2nc3ccccc3nc21	none
COc1cccc(-c2cc(C(=O)Nc3ccccc3)c3ccccc3n2)c1	none (no result: p53 reactivation, ELG1 repair inh, Gal4-VP16 FLuc, RORg inh)
O=C(COc1ccc2ccccc2c1Br)NC(=S)Nc1cccc(CO)c1	ELG1 repair inh inconclusive, Gal4-VP16 FLuc 10µM, RORg inh 7.94µM
c1ccc(-c2cnnc3ccccc23)cc1	none (no result: Gal4-VP16 FLuc, RORg inh)
S=c1[nH]nc(-c2ccccc2)n1/N=C/c1cccc(Br)c1	Gal4-VP16 FLuc 7.1µM, RORg inh 7.1µM
Cc1cccc(C)c1OCC(=O)NNC(=O)c1ccoc1C	none
c1ccc(-c2noc(-c3ccc4ccccc4c3)n2)nc1	ELG1 repair inh inconclusive, Gal4-VP16 FLuc 2.24µM, Giardia killer -92.5, RORg inh 2.51µM
COc1ccc(Cn2c(-c3ccc(C)cc3)c[n+]3ccccc23)cc1	ELG1 repair inh inconclusive, Gal4-VP16 FLuc 17.8µM
Cc1cccc(C(=O)NNC(=O)C23CC4CC(CC(C4)C2)C3)c1O	Gal4-VP16 FLuc inconclusive, RORg inh 6.3µM
CCn1c(-c2csc3c2CCC(C)C3)n[nH]c1=S (configuration not stated)	Gal4-VP16 FLuc 2.8µM, RORg inh 2µM
O=C(c1cccs1)n1nc(-c2ccccc2)nc1NCc1ccco1	p53 reactivation inconclusive, RORg inh inconclusive
O=C(NCCN1CCN(C(=O)c2ccc([N+](=O)[O-])cc2)CC1)C(=O)NCc1ccccc1	none
Cc1ccc(C(=O)N/C(=C\c2cccs2)C(=O)NC2CCCCC2)cc1	none
CCN(CC)c1ccc(/C=C/C(=O)C2C(=O)C=C(C)OC2=O)cc1 (configuration not stated)	p53 reactivation inconclusive, ELG1 repair inh inconclusive, BRCA1 expr act 5.62µM, Gal4-VP16 FLuc inconclusive, RORg inh 12.6µM
Fc1ccc(CNC(=S)Nc2ccc(Cl)cc2)cc1	Gal4-VP16 FLuc 16µM, RORg inh 7.1µM
